Assay results taken from the supplement of paper PMC8975748.
Structures can show the parent of a compound that is named as a salt. ± gives the standard deviation of the averaged measurements.

Legend:
[1] = tested on: Saccharomyces cerevisiae BY4741 SeMeCo community; assay: mean cell size (pixel area) (pixels); higher = larger cells; settings: 10 µM; 24 h; SM minimal medium
Procedure, shortened: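 Plates of 384 wells were acoustically predosed with drug at a final 10 µM in SM medium, and 70 µl of a Saccharomyces cerevisiae BY4741 preculture diluted from OD600 = 1.0 to OD600 = 0.3 was added for 24 h. The yeast formed a four-plasmid fluorescent community in which each plasmid complements one auxotrophy and carries a fluorescent marker. Fixed cells were imaged by automated confocal microscopy and analysed in Harmony for mean cell pixel area per well. Values are means of 3 replicates. Same SeMeCo high-content imaging drug screen: Selleck FDA-approved drugs at 10 µM, 24 h in SM medium, 384-well plates, 3 replicates.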

[2] = tested on: Saccharomyces cerevisiae BY4741 SeMeCo community; assay: z-score of prototroph abundance vs DMSO median; higher = larger share of this subpopulation than in DMSO controls; settings: 10 µM; 24 h; SM minimal medium; subpopulation (auxotrophy): Prototroph
Procedure, shortened: (§1)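 A Saccharomyces cerevisiae BY4741 community carried four plasmids, each restoring one auxotrophy and encoding a distinct fluorescent protein. It was pre-grown overnight to OD600 1.0, diluted to 0.3, and 70 µl was added to 384-well plates acoustically predosed with library drugs (10 µM final), then grown 24 h in minimal SM medium. Cells were paraformaldehyde-fixed and imaged by automated confocal microscopy, with single-auxotroph fluorescent strains setting thresholds and autofluorescence correction. Each subpopulation's abundance was scored as a z-score against the vehicle-well median.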

[3] = tested on: Saccharomyces cerevisiae BY4741 SeMeCo community; assay: z-score of subpopulation abundance vs DMSO median, subpopulation auxotrophic for M; higher = larger share of this subpopulation than in DMSO controls; settings: 10 µM; 24 h; SM minimal medium; subpopulation (auxotrophy): M
Procedure, shortened: as §1

[4] = tested on: Saccharomyces cerevisiae BY4741 SeMeCo community; assay: z-score of subpopulation abundance vs DMSO median, subpopulation auxotrophic for L; higher = larger share of this subpopulation than in DMSO controls; settings: 10 µM; 24 h; SM minimal medium; subpopulation (auxotrophy): L
Procedure, shortened: as §1

[5] = tested on: Saccharomyces cerevisiae BY4741 SeMeCo community; assay: z-score of subpopulation abundance vs DMSO median, subpopulation auxotrophic for U; higher = larger share of this subpopulation than in DMSO controls; settings: 10 µM; 24 h; SM minimal medium; subpopulation (auxotrophy): U
Procedure, shortened: as §1

[6] = tested on: Saccharomyces cerevisiae BY4741 SeMeCo community; assay: z-score of subpopulation abundance vs DMSO median, subpopulation auxotrophic for H; higher = larger share of this subpopulation than in DMSO controls; settings: 10 µM; 24 h; SM minimal medium; subpopulation (auxotrophy): H
Procedure, shortened: as §1

[7] = tested on: Saccharomyces cerevisiae BY4741 SeMeCo community; assay: z-score of subpopulation abundance vs DMSO median, subpopulation auxotrophic for LU; higher = larger share of this subpopulation than in DMSO controls; settings: 10 µM; 24 h; SM minimal medium; subpopulation (auxotrophy): LU
Procedure, shortened: as §1

[8] = tested on: Saccharomyces cerevisiae BY4741 SeMeCo community; assay: z-score of subpopulation abundance vs DMSO median, subpopulation auxotrophic for LM; higher = larger share of this subpopulation than in DMSO controls; settings: 10 µM; 24 h; SM minimal medium; subpopulation (auxotrophy): LM
Procedure, shortened: as §1

[9] = tested on: Saccharomyces cerevisiae BY4741 SeMeCo community; assay: z-score of subpopulation abundance vs DMSO median, subpopulation auxotrophic for HM; higher = larger share of this subpopulation than in DMSO controls; settings: 10 µM; 24 h; SM minimal medium; subpopulation (auxotrophy): HM
Procedure, shortened: as §1

[10] = tested on: Saccharomyces cerevisiae BY4741 SeMeCo community; assay: z-score of subpopulation abundance vs DMSO median, subpopulation auxotrophic for UM; higher = larger share of this subpopulation than in DMSO controls; settings: 10 µM; 24 h; SM minimal medium; subpopulation (auxotrophy): UM
Procedure, shortened: as §1

[11] = tested on: Saccharomyces cerevisiae BY4741 SeMeCo community; assay: z-score of subpopulation abundance vs DMSO median, subpopulation auxotrophic for HL; higher = larger share of this subpopulation than in DMSO controls; settings: 10 µM; 24 h; SM minimal medium; subpopulation (auxotrophy): HL
Procedure, shortened: as §1

[12] = tested on: Saccharomyces cerevisiae BY4741 SeMeCo community; assay: z-score of subpopulation abundance vs DMSO median, subpopulation auxotrophic for HLU; higher = larger share of this subpopulation than in DMSO controls; settings: 10 µM; 24 h; SM minimal medium; subpopulation (auxotrophy): HLU
Procedure, shortened: as §1

[13] = tested on: Saccharomyces cerevisiae BY4741 SeMeCo community; assay: z-score of subpopulation abundance vs DMSO median, subpopulation auxotrophic for HLM; higher = larger share of this subpopulation than in DMSO controls; settings: 10 µM; 24 h; SM minimal medium; subpopulation (auxotrophy): HLM
Procedure, shortened: as §1

[14] = tested on: Saccharomyces cerevisiae BY4741 SeMeCo community; assay: z-score of subpopulation abundance vs DMSO median, subpopulation auxotrophic for HUM; higher = larger share of this subpopulation than in DMSO controls; settings: 10 µM; 24 h; SM minimal medium; subpopulation (auxotrophy): HUM
Procedure, shortened: as §1

[15] = tested on: Saccharomyces cerevisiae BY4741 SeMeCo community; assay: z-score of subpopulation abundance vs DMSO median, subpopulation auxotrophic for LUM; higher = larger share of this subpopulation than in DMSO controls; settings: 10 µM; 24 h; SM minimal medium; subpopulation (auxotrophy): LUM
Procedure, shortened: as §1

[16] = tested on: Saccharomyces cerevisiae BY4741 SeMeCo community; assay: z-score of subpopulation abundance vs DMSO median, subpopulation auxotrophic for HLUM; higher = larger share of this subpopulation than in DMSO controls; settings: 10 µM; 24 h; SM minimal medium; subpopulation (auxotrophy): HLUM
Procedure, shortened: as §1

[17] = tested on: Saccharomyces cerevisiae BY4741 SeMeCo community; assay: z-score of subpopulation abundance vs DMSO median, subpopulation auxotrophic for HU; higher = larger share of this subpopulation than in DMSO controls; settings: 10 µM; 24 h; SM minimal medium; subpopulation (auxotrophy): HU
Procedure, shortened: as §1

Structure (SMILES) | mean cell size [1] | z-score of prototroph abundance [2] | z-score of subpopulation abundance [3] | z-score of subpopulation abundance [4] | z-score of subpopulation abundance [5] | z-score of subpopulation abundance [6] | z-score of subpopulation abundance [7] | z-score of subpopulation abundance [8] | z-score of subpopulation abundance [9] | z-score of subpopulation abundance [10] | z-score of subpopulation abundance [11] | z-score of subpopulation abundance [12] | z-score of subpopulation abundance [13] | z-score of subpopulation abundance [14] | z-score of subpopulation abundance [15] | z-score of subpopulation abundance [16] | z-score of subpopulation abundance [17]
Clc1ccc(COC(Cn2ccnc2)c2ccc(Cl)cc2Cl)c(Cl)c1 (stereo not given) [Miconazole Nitrate] | 12.3 ± 0.19 | -8.17 | -6.38 | -2.76 | 3.11 | 29.9 | -0.2 | -3.18 | 0.3 | 1.18 | 9.42 | 11.6 | 19.4 | 6.7 | 0.15 | 9.42 | 
O=C(O[C@@H]1C[C@@H]2C[C@H]3C[C@H](C1)N2CC3=O)c1c[nH]c2ccccc12 [Dolasetron Mesylate] | 12.18 ± 0.11 | -0.86 | 0.81 | -0.52 |  | -0.55 | 1.19 | 0.31 | 1.09 | 1.07 | 0 | 0.01 | 0.35 | 0.41 | 0.21 | -0.07 | 0.7
Cc1c[nH]c(=O)[nH]c1=O [Thymine] | 12.4 ± 0.22 | -0.52 | 0.85 | 0.24 |  | -0.36 | 0.49 | -0.22 | 0.33 | 0.58 | -0.04 | 0.71 | 0.64 | 0.09 |  | 0.51 | 0.14
CC(=O)NS(=O)(=O)c1ccc(N)cc1 [Sulfacetamide Sodium] | 12.4 ± 0.26 |  | 0.42 | -0.02 |  | 0.92 | 0.61 | -0.08 | 0.1 | 0.35 |  | -0.24 | -0.1 | 0.62 |  | 0.37 | -0.34
CC1(C)S[C@@H]2[C@H](NC(=O)[C@H](C(=O)O)c3ccsc3)C(=O)N2[C@H]1C(=O)O [Ticarcillin sodium] | 12.4 ± 0.22 | -0.89 | 1.32 | 2.72 | -0.93 |  | 1.74 | 2.06 | 0.42 |  | 2.48 | 1.46 | 1.43 | 0.83 |  | 1.75 | -0.4
COc1cccc2c1C(=O)c1c(O)c3c(c(O)c1C2=O)C[C@@](O)(C(=O)CO)C[C@@H]3O[C@H]1C[C@H](N)[C@@H](O)[C@H](C)O1 [Epirubicin HCl] | 12.6 ± 0.2 |  | -4.59 | 1.16 | 1.23 | 1.56 | 2.53 | -0.38 | -3.22 | -0.97 | 2.24 | 2.87 | 0.2 | 0.3 | 2.67 | 4.48 | 
Nc1nc2ccc(OC(F)(F)F)cc2s1 [Riluzole] | 12.6 ± 0.14 | 0.62 | -0.49 | 0.43 | -0.8 | -0.43 | 0.41 | 0.35 | -0.84 | -0.42 | -0.55 | -0.57 | 0.67 | -0.82 | -0.13 |  | -1.39
